Laboratory results published in the supplement of paper PMC10127200.
Structures can show the parent of a compound that is named as a salt.

The compounds below were run on OVCAR4 (assay: Euclidean distance of Cell Painting phenotypic profile (signed KS, 77 features) to DMSO centroid (dimensionless distance); higher = stronger phenotypic change vs DMSO (phenoactivity)). Settings: 48 h; 5 or 10 uM (library dependent).
In short: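 Stained cells were imaged confocally at 20X with 9 fields per well, after 48 h of exposure to library compounds at 10 or 5 uM (set by library; 0.1% DMSO final). The cells were five cancer lines and a healthy fibroblast line. From the images, Harmony extracted 77 features, each expressed as a signed Kolmogorov-Smirnov statistic relative to same-plate vehicle wells. Phenoactivity is measured as Euclidean distance to the median vehicle profile, using plate-position-corrected, correlation-weighted profiles averaged across replicates at the top dose.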

Compound	Euclidean distance
Cn1c(CCCCCCC(=O)NO)nc2cc(N(CCCl)CCCl)ccc21 [Tinostamustine(EDO-S101)]	3.16
O=C1CC[C@@]2(O)[C@H]3Cc4ccc(O)c5c4[C@@]2(CCN3CC2CC2)[C@H]1O5 [Naltrexone HCl]	1.99
Cc1cccc(Cc2c[nH]cn2)c1C [Detomidine HCl]	1.34
CNCC(O)c1ccc(O)cc1 (stereo not given) [Synephrine HCl]	1.27
Clc1ccc(C(OCCN2CCCCC2)c2ccccc2)cc1 (stereo not given) [Cloperastine hydrochloride]	1.16
COc1cc(OC)c(OC)cc1C=O [Asaraldehyde]	1.06
Oc1cccc2cccnc12 [8-Hydroxyquinoline]	1.56
Cc1cc(C(C#N)c2ccc(Cl)cc2)c(Cl)cc1NC(=O)c1cc(I)cc(I)c1O (stereo not given) [Closantel]	0.648
O=P(O)(NCCCl)NCCCl [Palifosfamide]	1.21
C[C@]12CCC(=O)C[C@@H]1CC[C@@H]1[C@@H]2CC[C@]2(C)[C@@H](O)CC[C@@H]12 [Dihydrotestosterone(DHT)]	0.677
O=c1ccc2ccc3occc3c2o1 [Isopsoralen]	1.1
CC(C)[N+](C)(CCC(C(N)=O)(c1ccccc1)c1ccccc1)C(C)C [Isopropamide Iodide]	1.23
CCCCCc1cc(O)cc(O)c1 [Olivetol]	0.946
NCC(O)c1ccc(O)cc1 (stereo not given) [(+.-)-Octopamine HCl]	1.03
C[C@H]1CC(=O)C[C@@H]2CC[C@H]3[C@@H]4CC[C@H](O)[C@@]4(C)CC[C@@H]3[C@]21C [Mesterolone]	0.883
O=[N+]([O-])c1ncc[nH]1 [Azomycin]	0.81
COCC1(CO)C(=O)C2CCN1CC2 (stereo not given)	2.18
CN1c2ccccc2C(NCCCCCCC(=O)O)c2ccc(Cl)cc2S1(=O)=O (stereo not given) [Tianeptine sodium]	1.36

Compound	Euclidean distance
CN1C[C@H](C(=O)N[C@]2(C)O[C@@]3(O)[C@@H]4CCCN4C(=O)[C@H](Cc4ccccc4)N3C2=O)C[C@@H]2c3cccc4[nH]cc(c34)C[C@H]21 [Dihydroergotamine Mesylate]	1.25
NCCc1c[nH]c2ccc(O)cc12 [Serotonin HCl]	1.71
CCC(=O)O[C@H]1CC[C@H]2[C@@H]3CC[C@H]4CC(=O)[C@H](C)C[C@]4(C)[C@H]3CC[C@]12C [Drostanolone Propionate]	0.745
CC(=O)NC1CCSC1=O (stereo not given) [Citiolone]	1.71
CN1CCC(C(=O)c2cccc(NC(=O)c3c(F)cc(F)cc3F)n2)CC1 [Lasmiditan succinate]	1.39
C[N+]1(C)[C@@H]2C[C@@H](OC(=O)[C@H](CO)c3ccccc3)C[C@H]1[C@@H]1O[C@@H]12 [Methscopolamine]	1.04
CC(=O)[C@H]1CC[C@H]2[C@@H]3CC[C@H]4C[C@H](O)CC[C@]4(C)[C@H]3CC[C@]12C [Allopregnanolone]	1.64
NC(=O)CN1CCCC1=O [Piracetam]	1.01
O=[N+]([O-])O[C@@H]1CO[C@H]2[C@@H]1OC[C@@H]2O [Isosorbide Mononitrate]	0.962
C=C1[C@@H](C)[C@H]2[C@H](Cc3ccccc3)NC(=O)[C@]23[C@H](OC(C)=O)/C=C/[C@@](C)(O)C(=O)[C@@H](C)C/C=C/[C@H]3[C@@H]1O [Cytochalasin D]	3.87
C=C(C)[C@H]1Cc2c(ccc3c2O[C@@H]2COc4cc(OC)c(OC)cc4[C@@H]2C3=O)O1 [Rotenone (Barbasco)]	2.89
Cc1cccc(C)c1NC1=NCCCS1 [Xylazine]	0.579
CC(=O)Nc1ccc(OC[C@](C)(O)C(=O)Nc2ccc([N+](=O)[O-])c(C(F)(F)F)c2)cc1 [Andarine]	1
CC1(C)S[C@@H]2[C@H](N)C(=O)N2[C@H]1C(=O)O [6-Aminopenicillanic acid]	1.5
Cc1ccc(/N=C/N(C)/C=N/c2ccc(C)cc2C)c(C)c1 [Amitraz]	0.684
COC1=C[C@@H]2[C@@H]3Cc4ccc(OC)c(O)c4[C@]2(CCN3C)CC1=O [Sinomenine hydrochloride]	0.824
CC(C)(C)c1cc(C=C(C#N)C#N)cc(Br)c1O	1.52
